Experimental data reported in PubChem BioAssay (EPA / NIEHS).
Where “and” joins values, the source holds several entries; their conditions need not be identical. Equal values may be shown once. Where a structure was tested more than once in an assay, its records may differ in their call. Calls of active or inactive are those of the source. Rule for the calls: active = hit-call score of the fitted dose curve at least 0.9, where 1 is the maximum; inactive = score below 0.9.

Key:
[1] = APR_HepG2_P-H2AX_72hr: Apredica 72-hour HepG2 Assay for H2AX Phosphorylation (AID 2282916); conditions: imaging, actives raise or lower the signal;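 note: phospho-histone H2A.x immunostain intensity per cell marking DNA damage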
Summary of the method: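 Human hepatoma HepG2 cells are dosed across ten concentrations (0.39 to 200 uM, 0.5% v/v DMSO) and incubated 72 hr. Phospho-histone H2A.x is then detected by antibody staining alongside c-Jun and Hoechst, and quantified by automated fluorescence imaging.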

[2] = APR_HepG2_MitoMembPot_72hr: Apredica 72-hour HepG2 Assay for Mitochondrial Membrane Potential (AID 2282917); conditions: imaging, actives raise or lower the signal
Summary of the method: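 HepG2 cells exposed 72 h to compounds at 0.39–200 uM (0.5% v/v DMSO, duplicates); MitoTracker Red CMXRos 250 nM loaded 30 min before 3.7% formaldehyde fixation, imaged by HCS fluorescence. Bidirectional fit versus DMSO.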

[3] = APR_HepG2_MitoticArrest_72hr: Apredica 72-hour HepG2 Assay for Mitotic Arrest (AID 2282918); conditions: high-content imaging, actives raise or lower the signal
Summary of the method: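 Using high-content imaging of fixed HepG2 cells, phospho-histone H3 signal was measured following a 72 hr incubation with ten-point compound dilutions up to 200 uM. DMSO served as the negative control and baseline for bidirectional curve fitting.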

[4] = APR_HepG2_MicrotubuleCSK_72hr: Apredica 72-hour HepG2 Assay for Microtubule CSK Stabilty (AID 2282919); conditions: HepG2 microtubule cytoskeleton, high-content imaging, actives raise or lower the signal
Summary of the method: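 Ten-point dosing (0.39–200 uM, 0.5% DMSO) of HepG2 for 72 hr, with taxol as the cytoskeletal positive control. The cells were formaldehyde-fixed and then stained with alpha-tubulin/Cy5 and Hoechst. Imaging at 20x used a −2 um Z offset for tubulin.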

[5] = APR_HepG2_P-H2AX_24hr: Apredica 24-hour HepG2 Assay for H2AX Phosphorylation (AID 2282920); conditions: high-content imaging, actives raise or lower the signal
Summary of the method: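 Human HepG2 liver cells, treated 24 hr with test chemicals (0.39–200 uM, final DMSO 0.5% v/v), are fixed and co-stained for phospho-H2A.x and c-Jun with Hoechst. Imaged intensity is fitted in both directions against DMSO controls.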

[6] = APR_HepG2_StressKinase_72hr: Apredica 72-hour HepG2 Assay for Stress Kinase (AID 2282921); conditions: HepG2 stress kinase (phospho-c-Jun) imaging, actives raise or lower the signal
Summary of the method: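 After a 72 h compound treatment spanning 0.39 to 200 uM, formaldehyde-fixed cells are labelled for phosphorylated c-Jun and nuclei, imaged by automated fluorescence microscopy, and activity is fitted in both directions relative to DMSO controls.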

[7] = APR_HepG2_p53Act_72hr: Apredica 72-hour HepG2 Assay for p53 Activation (AID 2282923); conditions: high-content imaging, actives raise or lower the signal;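 note: average cellular p53 protein immunofluorescence intensity in HepG2 cells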
Summary of the method: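 Imaging-based endpoint: after 72 hr compound exposure (up to 200 uM, 0.5% DMSO), fixed and permeabilized monolayers were labelled with anti-p53 antibody and imaged; signal change in either direction was fitted relative to DMSO controls.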

[8] = APR_HepG2_MitoMass_72hr: Apredica 72-hour HepG2 Assay for Mitochondrial Mass (AID 2282924); conditions: high-content imaging, actives raise or lower the signal;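 note: MitoTracker Red CMXRos stain intensity per cell imaged as mitochondrial mass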
Summary of the method: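 Steps: treat HepG2 72 hr (0.39–200 uM, duplicate wells); load MitoTracker Red CMXRos, 250 nM, 30 min; fix with 3.7% formaldehyde, permeabilise with 0.5% Triton X-100; capture images, nuclei via Hoechst 33342; fit bidirectionally against DMSO.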

[9] = APR_HepG2_NuclearSize_72hr: Apredica 72-hour HepG2 Assay for Nuclear Size (AID 2282925); conditions: high-content imaging, actives raise or lower the signal
Summary of the method: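 Compounds (0.39–200 uM, final DMSO 0.5%) were applied to HepG2 for 72 hr. Cells were then formaldehyde-fixed, permeabilized and labelled with Hoechst 33342. Nuclear diameter was quantified from six images per well.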

[10] = ATG_CRE_CIS: Attagene CIS-FACTORIAL HepG2 Assay for human cAMP Responsive Element (CRE) binding protein 3 (AID 2282926); conditions: HepG2 CRE cis-reporter, Attagene multiplexed mRNA; actives raise or lower the signal
Summary of the method: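 Liver-derived HepG2, transfected with a CRE-containing reporter panel, exposed 24 h; transcript levels sized and quantified by capillary electrophoresis of labelled amplicons; signal changes either way referenced to vehicle.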

[11] = target: CCAAT/enhancer-binding protein beta (Homo sapiens) (UniProt P17676); assay: ATG_C_EBP_CIS: Attagene CIS-FACTORIAL HepG2 Assay for human CCAAT/Enhancer Binding Protein (C/EBP) beta (AID 2282927); conditions: HepG2 Attagene cis-factorial transcription factor reporter; actives raise or lower the signal
Sequence of CCAAT/enhancer-binding protein beta (Homo sapiens) (P17676 whole entry, looked up): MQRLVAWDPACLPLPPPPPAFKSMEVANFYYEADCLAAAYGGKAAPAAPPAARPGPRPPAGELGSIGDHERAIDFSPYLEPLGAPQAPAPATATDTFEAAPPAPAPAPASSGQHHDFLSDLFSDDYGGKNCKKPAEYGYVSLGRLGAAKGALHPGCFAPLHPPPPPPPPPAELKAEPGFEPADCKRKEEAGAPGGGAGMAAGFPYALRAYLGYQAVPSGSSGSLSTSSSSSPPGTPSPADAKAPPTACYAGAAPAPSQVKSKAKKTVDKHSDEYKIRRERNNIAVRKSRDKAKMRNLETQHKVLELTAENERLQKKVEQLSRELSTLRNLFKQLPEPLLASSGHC
Summary of the method: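 Following a 24 h incubation with test chemical, transfected HepG2 cells yielded RNA whose reporter transcripts were quantified by RT-PCR and fluorescent capillary electrophoresis, with DMSO serving as baseline for bidirectional fitting.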

[12] = ATG_CMV_CIS: Attagene CIS-FACTORIAL HepG2 Assay for human CMV (Internal Marker) (AID 2282928); conditions: HepG2 CMV promoter reporter, transcription factor profiling; actives raise or lower the signal;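 note: endpoint acts as a background internal control marker rather than a target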
Summary of the method: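 Fluorescence intensity of RT-PCR-derived reporter fragments, resolved by capillary electrophoresis, gives the signal. HepG2 liver cells bearing transfected cis-element reporters were treated 24 h; activity in either direction was fit relative to DMSO-treated controls.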

[13] = ATG_DR4_LXR_CIS: Attagene CIS-FACTORIAL HepG2 Assay for human Liver X Receptor (LXR), DR4 submotif (AID 2282929); conditions: HepG2 Attagene DR4 cis-reporter, mRNA transcription; actives raise or lower the signal
Summary of the method: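 After transient transfection with multiplexed cis-promoter reporter units, HepG2 cells received test chemicals for 24 h. Reporter mRNA induction, detected by fluorescence after RT-PCR and capillary electrophoresis, was scored relative to DMSO.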

[14] = target: Aryl hydrocarbon receptor (Homo sapiens) (UniProt P35869); assay: ATG_Ahr_CIS: Attagene CIS-FACTORIAL HepG2 Assay for human Aryl Hydrocarbon Receptor (Ahr) (AID 2282930); conditions: HepG2 AhR cis-factorial reporter transcription; actives raise or lower the signal
Sequence of Aryl hydrocarbon receptor (Homo sapiens) (P35869 whole entry, looked up): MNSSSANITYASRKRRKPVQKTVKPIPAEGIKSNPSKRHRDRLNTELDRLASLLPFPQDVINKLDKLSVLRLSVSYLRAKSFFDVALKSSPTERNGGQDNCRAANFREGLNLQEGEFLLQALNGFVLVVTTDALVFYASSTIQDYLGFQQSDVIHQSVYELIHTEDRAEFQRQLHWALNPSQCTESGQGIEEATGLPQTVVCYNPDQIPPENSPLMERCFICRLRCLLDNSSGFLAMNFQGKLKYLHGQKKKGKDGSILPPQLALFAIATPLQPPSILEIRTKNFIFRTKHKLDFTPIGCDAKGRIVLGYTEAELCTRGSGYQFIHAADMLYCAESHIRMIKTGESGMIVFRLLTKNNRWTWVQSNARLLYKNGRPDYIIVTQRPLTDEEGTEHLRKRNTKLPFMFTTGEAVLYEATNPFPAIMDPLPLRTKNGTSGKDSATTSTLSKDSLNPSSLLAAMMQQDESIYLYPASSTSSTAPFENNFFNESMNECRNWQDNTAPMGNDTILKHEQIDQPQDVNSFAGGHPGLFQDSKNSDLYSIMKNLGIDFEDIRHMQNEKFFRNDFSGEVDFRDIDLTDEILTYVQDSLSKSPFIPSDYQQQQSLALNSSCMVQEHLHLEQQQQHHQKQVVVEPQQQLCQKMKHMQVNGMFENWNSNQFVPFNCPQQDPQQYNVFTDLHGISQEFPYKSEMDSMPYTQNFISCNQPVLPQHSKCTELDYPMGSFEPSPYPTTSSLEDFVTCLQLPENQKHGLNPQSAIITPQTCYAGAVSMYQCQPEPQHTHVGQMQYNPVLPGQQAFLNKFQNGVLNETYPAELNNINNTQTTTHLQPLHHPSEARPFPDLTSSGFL
Summary of the method: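 Values derive from bidirectional fitting against DMSO negative control. Underlying signal: cis-element reporter mRNA in transiently transfected HepG2, harvested 24 h post-dose and measured by RT-PCR plus capillary electrophoresis.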

[15] = ATG_AP_2_CIS: Attagene CIS-FACTORIAL HepG2 Assay for human Activator Protein 2 (AP-2) (AID 2282932); conditions: HepG2 AP-2 cis-reporter, Attagene transcription factor profiling; actives raise or lower the signal
Summary of the method: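 Cells (HepG2) transfected with promoter-driven reporter constructs, treated 24 h. Total RNA reverse-transcribed, reporter cDNA PCR-amplified, FAM-labelled by primer extension, digested, resolved by capillary electrophoresis. Activity fitted both directions versus DMSO.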

[16] = ATG_BRE_CIS: Attagene CIS-FACTORIAL HepG2 Assay for human Bone Morphogenetic Protein (BMP) Response Element (BRE) (AID 2282933); conditions: HepG2 BMP response element reporter, Attagene transcription factor profiling; actives raise or lower the signal
Summary of the method: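 HepG2 cells transiently transfected with CIS reporter units (endogenous TF activity, BMP response element), dosed 24 h. Reporter mRNA quantified by RT-PCR, fluorescent labelling and capillary electrophoresis; bidirectional fit vs DMSO baseline.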

[17] = target: Retinoic acid receptor alpha (Homo sapiens) (UniProt P10276); assay: ATG_DR5_RAR_CIS: Attagene CIS-FACTORIAL HepG2 Assay for human Retinoic Acid Receptor Alpha (RARE), DR5 submotif (AID 2282934); conditions: HepG2 Attagene cis-factorial RARE DR5 reporter, mRNA; actives raise or lower the signal
Sequence of Retinoic acid receptor alpha (Homo sapiens) (P10276 whole entry, looked up): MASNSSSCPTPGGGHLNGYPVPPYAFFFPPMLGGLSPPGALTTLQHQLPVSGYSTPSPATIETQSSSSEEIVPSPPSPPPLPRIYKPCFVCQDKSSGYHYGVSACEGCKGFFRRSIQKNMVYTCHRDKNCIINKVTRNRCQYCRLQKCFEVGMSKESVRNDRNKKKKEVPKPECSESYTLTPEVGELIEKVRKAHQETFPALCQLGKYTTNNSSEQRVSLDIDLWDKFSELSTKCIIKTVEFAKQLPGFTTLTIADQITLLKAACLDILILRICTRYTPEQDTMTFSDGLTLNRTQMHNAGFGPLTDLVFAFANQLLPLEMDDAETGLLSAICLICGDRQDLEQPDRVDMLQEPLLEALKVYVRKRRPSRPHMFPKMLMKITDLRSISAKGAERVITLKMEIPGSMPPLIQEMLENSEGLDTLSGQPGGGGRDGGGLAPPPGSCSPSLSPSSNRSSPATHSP
Summary of the method: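 Endpoint fitted in both directions relative to DMSO as negative control. It reflects DR5 cis-element reporter mRNA induction in transiently transfected HepG2 cells, measured 24 h after dosing through RT-PCR and fluorescent capillary electrophoresis.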

[18] = ATG_AP_1_CIS: Attagene CIS-FACTORIAL HepG2 Assay for human Activator Protein 1 (AP-1) (AID 2282931); conditions: HepG2 Attagene cis-factorial AP-1 reporter mRNA; actives raise or lower the signal
Summary of the method: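 After 24 h incubation with test chemical, RNA from transfected HepG2 cells was reverse-transcribed, amplified, fluorescently labelled and digested before capillary electrophoresis. Reporters were driven by cis-regulatory promoters; activity fitted bidirectionally versus DMSO.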

[19] = target: Transcription factor E2F1 (Homo sapiens) (UniProt Q01094); assay: ATG_E2F_CIS: Attagene CIS-FACTORIAL HepG2 Assay for human E2F Transcription Factor 1 (AID 2282935); conditions: HepG2 Attagene cis-reporter, E2F reporter RNA transcripts; actives raise or lower the signal
Sequence of Transcription factor E2F1 (Homo sapiens) (Q01094 whole entry, looked up): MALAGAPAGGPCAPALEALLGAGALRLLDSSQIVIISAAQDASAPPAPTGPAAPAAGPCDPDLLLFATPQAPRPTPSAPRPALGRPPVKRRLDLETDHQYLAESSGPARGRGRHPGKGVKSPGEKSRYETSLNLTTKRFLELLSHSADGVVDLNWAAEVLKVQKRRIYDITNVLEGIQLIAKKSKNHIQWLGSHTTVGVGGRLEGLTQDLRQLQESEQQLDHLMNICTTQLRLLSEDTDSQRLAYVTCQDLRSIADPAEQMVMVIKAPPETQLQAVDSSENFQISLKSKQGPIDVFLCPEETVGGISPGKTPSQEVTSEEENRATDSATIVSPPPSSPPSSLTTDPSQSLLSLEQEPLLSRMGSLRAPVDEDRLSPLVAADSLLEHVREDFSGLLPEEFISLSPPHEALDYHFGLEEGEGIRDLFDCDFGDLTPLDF
Summary of the method: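 First, HepG2 cells were transfected with reporter transcription units. Next, they were dosed for 24 h. Then RNA was isolated, converted to cDNA, PCR-amplified, FAM-labeled, HpaI-digested and analyzed by capillary electrophoresis.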

[20] = APR_HepG2_StressKinase_24hr: Apredica 24-hour HepG2 Assay for Stress Kinase (AID 2282922); conditions: HepG2 stress kinase (phospho-c-Jun) imaging, actives raise or lower the signal
Summary of the method: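 After 24 hr compound treatment (up to 200 uM, final DMSO 0.5% v/v), HepG2 cells are fixed and multiplex-labeled; phospho-c-Jun intensity is captured by high-content fluorescence imaging and analyzed relative to DMSO.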

Measured: AC50

Cc1cc(O)ccc1Cl
not listed: [18] | [19] | [20]
inactive: all other assays above

c1ccc(-c2ccccc2)cc1
not listed: [19] | [20]
inactive: all other assays above

Nc1ccc(-c2ccc(N)cc2)cc1
active: [1] 104 µM | [5] 91.2 µM | [7] 106 µM
not listed: [18] | [20]
inactive: all other assays above

Cc1ccccc1[N+](=O)[O-]
not listed: [18] | [19] | [20]
inactive: all other assays above

COS(=O)(=O)OC
not listed: [20]
inactive: all other assays above

Nn1cnnc1
not listed: [18] | [20]
inactive: all other assays above

Clc1ccc(Cl)cc1
not listed: [18] | [20]
inactive: all other assays above

Sc1ccccc1
inactive: [10] | [11] | [12] | [13] | [14] | [18] | [15] | [16] | [19]

CCC(C)(c1ccc(O)cc1)c1ccc(O)cc1
inactive: [1] | [20] | [7] | [9] | [10] | [11] | [12] | [14] | [15] | [16]
active: [5] 104 µM | [6] 34.3 µM | [10] 53.2 µM | [12] 56.5 µM and 56.1 µM and 23.2 µM | [13] 47.5 µM [middle of 4 runs] | [14] 58.9 µM

CCCCCCCCOC(=O)c1ccccc1C(=O)OCCCCCCCC
not listed: [18] | [20]
inactive: all other assays above

Cc1ccccc1O
not listed: [18] | [20]
inactive: all other assays above

CN(C)c1nc(=O)n(C2CCCCC2)c(=O)n1C
not listed: [7] | [17] | [19] | [20]
inactive: all other assays above
